Most compounds without a hit are left out; they make up all but 4.2% or so of the library.
DNA Pol III inh = blocks replication by bacterial DNA polymerase III holoenzyme. reconstituted DNA polymerase III holoenzyme replication, biochemical. Potency, µM (doses to about 57.1 µM), for the others: top-dose activity change, negative = inhibition. hit rate 0.25% among 71,000. AID 603; note: potency is the fitted concentration of half-maximal effect; % is set by controls: 0 for no effect and ±100 for the full control effect
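Reconstituted *E. coli* holoenzyme (0.35 nM Pol III, 1 nM beta, 154 nM SSB, 2 nM primase) was preincubated with compound for 15 min at RT. Synthesis on 1.4 nM ssM13Gori ran 35 min, then was stopped with PicoGreen/EDTA and read as dsDNA fluorescence.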
ERK AVP block = vasopressin-driven ERK pathway inhibition | hit rate 0.99% among 72,000 | Potency, µM (top dose mostly 57.5 µM), for the others: top-dose activity, negative = inhibition, hits mostly inhibitors | HEK293-V1b, vasopressin-stimulated pERK AlphaScreen | AID 995; note: potency is the fitted concentration of half-maximal effect; % is set by controls: 0 for no effect and ±100 for the full control effect; nearly all actives have a fitted effect of over 55% in size
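HEK293 cells stably expressing V1b receptor, preincubated 30 min at 37 °C with compound, then stimulated 5 min with 25 nM vasopressin. Phospho-ERK by AlphaScreen SureFire after 5 h RT; normalized to DMSO and vasopressin; AC50 by Hill fit.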
Hsp90 Hop PPI = changes Hsp90-Hop TPR2A binding signal, up or down | AlphaScreen TPR2A-His6 binding biotin-Hsp90 C-terminal peptide | Potency, µM (highest dose often 57 µM), for the others: at the highest dose activity change, negative = inhibition | hit rate 0.44% among 71,000; active = well fitted curve in either direction with a large enough effect; inconclusive = small, poorly fitted or top-dose-only effect, or another doubt; note: potency is the fitted concentration of half-maximal effect; % is set by controls: 0 for no effect and ±100 for the full control effect
Tau fil binding = tau filament binding; AID 596; Potency, µM (series often up to 57.1 µM), for the others: at the top dose activity change, negative = inhibition; hit rate 2% among 71,000; P10636; recombinant tau filaments, thioflavin S fluorescence, 15 h; filaments grown with octadecylsulfate alongside compound;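 note: potency is the fitted concentration of half-maximal effect; % is set by controls: 0 for no effect and ±100 for the full control effect; actives lower thioflavin S fluorescence by blocking filaments or displacing dye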
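Thioflavine S fluorescence (ex 450, em 510 nm) reports filaments formed from 1 uM human tau plus 30 uM ODS over 15 h at 37 C (10 mM HEPES pH 7.4, 100 mM NaCl, 5 mM DTT); compounds displacing dye or blocking filaments lower signal.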
15-hLO inh = blocks human 15-lipoxygenase activity; purified 15hLO-1, xylenol orange hydroperoxide absorbance; hit rate 1.4% among 74,000; Potency, µM (doses to about 57.1 µM), inactives show top-dose activity change, negative = inhibition, hits mostly inhibitors; AID 887; note: potency is the fitted concentration of half-maximal effect; % is set by controls: 0 for no effect and ±100 for the full control effect; nearly all actives have a fitted effect of over 55% in size
Target sequence (P16050 whole entry, looked up): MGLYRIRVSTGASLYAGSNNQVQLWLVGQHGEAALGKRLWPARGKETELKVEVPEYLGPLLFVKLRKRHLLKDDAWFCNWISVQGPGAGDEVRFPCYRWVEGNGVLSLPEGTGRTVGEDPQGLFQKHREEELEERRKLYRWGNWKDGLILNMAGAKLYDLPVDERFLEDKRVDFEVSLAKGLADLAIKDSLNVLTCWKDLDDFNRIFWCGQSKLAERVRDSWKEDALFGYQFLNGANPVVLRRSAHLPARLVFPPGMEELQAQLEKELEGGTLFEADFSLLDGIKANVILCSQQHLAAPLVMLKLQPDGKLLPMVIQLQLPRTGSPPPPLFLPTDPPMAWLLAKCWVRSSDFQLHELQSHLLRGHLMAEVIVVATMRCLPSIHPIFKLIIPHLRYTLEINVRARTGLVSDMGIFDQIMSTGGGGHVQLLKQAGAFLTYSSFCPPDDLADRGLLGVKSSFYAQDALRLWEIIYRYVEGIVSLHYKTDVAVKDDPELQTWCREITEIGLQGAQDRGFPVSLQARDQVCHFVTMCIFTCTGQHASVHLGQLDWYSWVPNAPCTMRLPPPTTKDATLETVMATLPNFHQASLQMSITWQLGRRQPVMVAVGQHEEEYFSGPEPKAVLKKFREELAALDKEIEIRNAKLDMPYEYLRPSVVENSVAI
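Purified human 15hLO-1 (40 nM final) in 25 mM Hepes pH 7.5, 0.01% Triton X-100 was preincubated with compound 15 min at room temperature, then reacted 6 min with 50 uM arachidonic acid; hydroperoxide detected by Fe-XO, 573/405 nm absorbance ratio.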
TsaE inh = displaces an ADP probe from E. coli YjeE (TsaE) | P0AF67 | purified YjeE enzyme, qHTS inhibition assay | Potency, µM | hit rate 0.05% among 71,000
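Purified YjeE (10 uM) with BODIPY Texas Red-labeled ADP probe (2 uM); compounds pin-transferred, 15 min at room temperature. Binding inhibition read as decreased fluorescence polarization; ADP titration as control.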
* marks the source's active call; other numbers are inactive results; [ ] = remark or other dose. Unless noted, calls come from the whole dose curve; as a rule, active = well fitted curve in the direction sought with a large enough effect; inconclusive = small, poorly fitted or top-dose-only effect, or another doubt; inactive = no such curve, though single readings can be large; an effect the other way counts as inactive or inconclusive.

What do the screens show for `COc1cc2ccccc2cc1C(=O)Nc1ccc(N2CCN(C)CC2)cc1`?
DNA Pol III inh: -6.1%; ERK AVP block: inconclusive; Hsp90 Hop PPI: -14.9%; Tau fil binding: 3.16µM*; 15-hLO inh: 10.6%; TsaE inh: inactive

How did O=C(CCN1CCOCC1)Nc1ccc(F)cc1F do in these assays?
DNA Pol III inh: -11.2%[11.4 µM]; ERK AVP block: 0.5%[11.5 µM]; Hsp90 Hop PPI: 5.7%[11 µM]; Tau fil binding: -21.7%[11.4 µM]; 15-hLO inh: -1.6%[11.4 µM]; TsaE inh: inactive

How did Cc1cccc(C)c1NC(=O)Nc1cccs1 do in these assays?
DNA Pol III inh: -4.5%; ERK AVP block: -13.3%; Hsp90 Hop PPI: -9.6%; Tau fil binding: -17.9%; 15-hLO inh: 25.1µM*; TsaE inh: inactive

Results for COc1cc(NC(=O)c2ccccc2)c(OC)cc1NC(C)=O ?
DNA Pol III inh: -3.8%; ERK AVP block: -6.5%; Hsp90 Hop PPI: inconclusive; Tau fil binding: -17.4%; 15-hLO inh: 4.3%; TsaE inh: inactive

How did O=C(c1cc2ncc(Br)cn2n1)N1CCN(C(=O)c2ccco2)CC1 do in these assays?
DNA Pol III inh: 25.1µM*; ERK AVP block: -7.5%; Hsp90 Hop PPI: -1.4%; Tau fil binding: 9.5%; 15-hLO inh: -9.6%; TsaE inh: inactive

How did CCCCOC(=O)Nc1ccc(OC)cc1S(=O)(=O)N1CCOCC1 do in these assays?
DNA Pol III inh: 2.5%; ERK AVP block: -7.8%; Hsp90 Hop PPI: -1.6%; Tau fil binding: 9.3%; 15-hLO inh: 18.2%; TsaE inh: inactive

Results for COc1cc(C2CC(=O)N3CN(Cc4ccco4)CSC3=C2C#N)ccc1OCc1ccccc1 (stereo not drawn) ?
DNA Pol III inh: -5.0%; ERK AVP block: inconclusive; Hsp90 Hop PPI: -1.0%[2.3 µM]; Tau fil binding: -10.8%; 15-hLO inh: 6.31µM*; TsaE inh: inactive

Results for O=c1[nH]c2ccc(Cl)cc2c(-c2ccccc2)c1CN1CCOCC1 ?
DNA Pol III inh: -27.7%; ERK AVP block: -3.0%; Hsp90 Hop PPI: -2.1%; Tau fil binding: 12.6µM*; 15-hLO inh: inconclusive; TsaE inh: inactive

Results for O=C(O)CCc1ccc(-c2ccccc2)n1Cc1ccco1 ?
DNA Pol III inh: -4.9%; ERK AVP block: -13.2%; Hsp90 Hop PPI: -15.2%; Tau fil binding: -9.6%; 15-hLO inh: -7.2%; TsaE inh: inactive

How did COc1cc(Sc2ccc(C)cc2)c(OC)cc1N do in these assays?
DNA Pol III inh: 1.7%; ERK AVP block: inconclusive; Hsp90 Hop PPI: inconclusive; Tau fil binding: 25.1µM*; 15-hLO inh: inconclusive; TsaE inh: inactive

Results for COC(=O)C(C)n1cnc2c(cnn2-c2ccc(Cl)cc2)c1=O (stereo not drawn) ?
DNA Pol III inh: -0.2%; ERK AVP block: -3.5%; Hsp90 Hop PPI: 0.9%; Tau fil binding: 2.1%; 15-hLO inh: 8.7%; TsaE inh: inactive

What do the screens show for `O=C(CC(=O)c1cc(Cl)ccc1O)c1ccccc1`?
DNA Pol III inh: 0.1%; ERK AVP block: inconclusive; Hsp90 Hop PPI: -8.0%; Tau fil binding: 25.1µM*; 15-hLO inh: inconclusive; TsaE inh: inactive

How did CCCCn1c(=O)n(Cc2cccc(F)c2)c(=O)c2c1ncn2Cc1ccco1 do in these assays?
DNA Pol III inh: -1.9%; ERK AVP block: inconclusive; Hsp90 Hop PPI: 6.1%; Tau fil binding: 90.0%; 15-hLO inh: -13.4%; TsaE inh: inactive

How did Clc1ccc2c(N3CCCC3)ccnc2c1 do in these assays?
DNA Pol III inh: -3.2%; ERK AVP block: -24.2%; Hsp90 Hop PPI: -11.7%; Tau fil binding: 20µM*; 15-hLO inh: 20µM*; TsaE inh: inactive

What do the screens show for `C=CCOc1ccc(C2c3c(oc4ccccc4c3=O)C(=O)N2CCCN2CCOCC2)cc1` (stereo not drawn)?
DNA Pol III inh: -2.5%; ERK AVP block: -8.8%; Hsp90 Hop PPI: -4.0%; Tau fil binding: inconclusive; 15-hLO inh: -7.3%; TsaE inh: inactive

What do the screens show for `CC(=O)N1CCN(c2ccc(NCc3ccc4c(c3)OCO4)cc2)CC1`?
DNA Pol III inh: -5.0%; ERK AVP block: -18.0%; Hsp90 Hop PPI: -12.9%; Tau fil binding: inconclusive; 15-hLO inh: inconclusive; TsaE inh: inactive

What do the screens show for `O=C(Nc1ccccc1)Nc1cccc2cccnc12`?
DNA Pol III inh: 7.9%; ERK AVP block: -16.1%; Hsp90 Hop PPI: 0.5%; Tau fil binding: -3.1%; 15-hLO inh: -11.2%; TsaE inh: inactive

Results for NC(Cc1c[nH]c2ccccc12)C(=O)O (stereo not drawn) ?
ERK AVP block: -16.6%; 15-hLO inh: 7.94µM*

How did CCC(C)c1ccc(O)c(N)c1 (stereo not drawn) do in these assays?
DNA Pol III inh: -2.1%; ERK AVP block: -16.5%; Hsp90 Hop PPI: -13.0%; Tau fil binding: inconclusive; 15-hLO inh: 12.6µM*; TsaE inh: inactive

What do the screens show for `CCOC(=O)c1cnc2c(C)cccc2c1NCc1ccco1`?
DNA Pol III inh: -11.2%; ERK AVP block: -4.2%; Hsp90 Hop PPI: inconclusive; Tau fil binding: 22.1%; 15-hLO inh: -1.5%; TsaE inh: inactive

How did Oc1ccc(COCc2ccccc2)c2cccnc12 do in these assays?
DNA Pol III inh: -4.7%; ERK AVP block: -26.9%; Hsp90 Hop PPI: 25.1µM*; Tau fil binding: -13.1%; 15-hLO inh: 5.6%; TsaE inh: inactive

What do the screens show for `COc1ccc(OC)c(CCNC(=O)Cn2sc3nc(C)cc(C)c3c2=O)c1`?
DNA Pol III inh: 2.7%; ERK AVP block: 15.8µM*; Hsp90 Hop PPI: -12.0%; Tau fil binding: -14.7%; 15-hLO inh: inconclusive; TsaE inh: inconclusive

How did O=C(O)CCc1ccc(-c2ccc(Br)cc2)n1Cc1ccco1 do in these assays?
DNA Pol III inh: -17.5%; ERK AVP block: -13.5%; Hsp90 Hop PPI: -13.1%; Tau fil binding: inconclusive; 15-hLO inh: 15.8µM*; TsaE inh: inactive

Results for N#Cc1cccc(NC(=O)Nc2cccs2)c1 ?
DNA Pol III inh: -6.7%; ERK AVP block: 15.0%; Hsp90 Hop PPI: -11.9%; Tau fil binding: inconclusive; 15-hLO inh: inconclusive; TsaE inh: inactive

Results for O=C(c1csnn1)N1CCC2(CC1)CN(Cc1cc(C(F)(F)F)cc(C(F)(F)F)c1)C2 ?
DNA Pol III inh: -5.1%; ERK AVP block: 5.7%; Hsp90 Hop PPI: -3.2%; Tau fil binding: 3.8%; 15-hLO inh: 2.8%; TsaE inh: inactive

What do the screens show for `CC(=O)Nc1nc2n(n1)C(c1ccc(F)cc1)C=C(c1ccccc1)N2` (stereo not drawn)?
DNA Pol III inh: 6.8%; ERK AVP block: -27.4%; Hsp90 Hop PPI: -8.4%; Tau fil binding: inactive; 15-hLO inh: inconclusive; TsaE inh: inactive

Source: PubChem
